High-throughput results from PubChem BioAssay.
Cardiac RTF inh: cardiac RTF calcium desensitization | P19429+P45379 | IANBD-labeled cardiac RTF, Ca2+ fluorescence | inhibition, % at 7.15 µM | 340,000 tested, 0.12% active;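 active = inhibition above the mean inhibition of all tested compounds plus 3 SD, cut at about 17% in these data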;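 also: assay run at fixed EC70 calcium of 1.6 mM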
Keap1 Nrf2 FP: disrupts human Keap1 binding to Nrf2 peptide; Q14145; Keap1 Kelch-Nrf2 peptide fluorescence polarization, 1536-well; inhibition, % at 9.4 µM; 340,000 tested, 0.15% active; in the data active = inhibition above about 12%;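 also: human Keap1 Kelch domain with fluorescein labeled Nrf2 9mer peptide probe; higher means more block of Keap1 binding to Nrf2 peptide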
Target sequence (Q14145 whole entry, looked up, the tested form may be a part): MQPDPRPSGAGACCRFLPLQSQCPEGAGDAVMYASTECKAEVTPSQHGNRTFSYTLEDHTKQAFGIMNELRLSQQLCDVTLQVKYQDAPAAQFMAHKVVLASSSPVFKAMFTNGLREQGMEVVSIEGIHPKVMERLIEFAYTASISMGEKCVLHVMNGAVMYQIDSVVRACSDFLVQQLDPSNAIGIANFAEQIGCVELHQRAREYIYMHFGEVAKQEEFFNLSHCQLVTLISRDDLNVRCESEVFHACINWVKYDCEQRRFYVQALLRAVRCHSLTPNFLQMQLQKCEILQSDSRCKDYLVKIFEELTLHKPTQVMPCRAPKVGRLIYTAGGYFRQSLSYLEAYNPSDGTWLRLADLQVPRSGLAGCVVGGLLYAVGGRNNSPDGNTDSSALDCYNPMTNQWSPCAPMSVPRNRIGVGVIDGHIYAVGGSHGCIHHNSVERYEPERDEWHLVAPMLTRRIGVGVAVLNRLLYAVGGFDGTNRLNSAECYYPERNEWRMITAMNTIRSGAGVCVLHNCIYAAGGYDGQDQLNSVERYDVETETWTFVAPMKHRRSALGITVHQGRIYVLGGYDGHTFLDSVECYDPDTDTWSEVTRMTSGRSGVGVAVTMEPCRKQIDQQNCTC
RTF Ca sens act: increases calcium sensitivity of human cardiac regulated thin filaments. P19429+P45379. IANBD-labeled TnC RTF fluorescence at EC20 calcium; 0% EC20 calcium, 100% full calcium. activation, % at 7.2 µM. 340,000 tested, 0.24% active;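 active = activation above the mean over all tested compounds plus 3 SD, cut at about 30% in these data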;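 also: rise in fluorescence read as greater calcium sensitivity of cardiac thin filaments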
LANA DNA inh: inhibitors of KSHV LANA C-terminal domain DNA binding. MBP-C-LANA/FAM-LBS DNA binding, fluorescence polarization. inhibition, % at 9 µM. 340,000 tested, 0.078% active;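 active = highest replicate inhibition at or above 60% at 9 µM, even if other replicates fall short; inactive = all replicates below 60% inhibition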
eLon inh: inhibits E. coli Lon protease; P0A9M0; purified E. coli Lon protease, fluorescence polarization; inhibition, % at 7.94 µM; 360,000 tested, 0.42% active; in the data active = inhibition above about 13%, passing the limit was not always enough
RTF inh confirm: cardiac RTF calcium sensitivity inhibition, confirmation | reconstituted cardiac thin filaments, calcium sensitivity fluorescence | 360 tested, 8% active | inhibition, % at 7.15 µM | shares compounds with Cardiac RTF inh; in the data active = inhibition above about 18%
DNA intercal 2: intercalates DNA, flagged as C-LANA false positive; shares compounds with LANA DNA inh; Acridine orange-DNA displacement, fluorescence polarization; AC50, µM (doses to about 35 µM); 20 tested, under 10 active;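 active = signal drop with an AC50 no more than ten times the top valid dose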
Keap1 TSA: binders of human Keap1 Kelch domain. 400 tested, 8% active. max delta Tm, degrees C. AID 651823. Keap1 Kelch thermal shift, delta Tm; stronger effect = higher value. shares compounds with Keap1 Nrf2 FP; in the data active = max delta Tm above about 0.48 degrees C
A number is an active result; i = inactive; nt = no result given; ! = not confirmed by another sample. A selection: hits, their analogues and other compounds. The true share with any hit is near 0.82%.

SMILES | Cardiac RTF inh | Keap1 Nrf2 FP | RTF Ca sens act | LANA DNA inh | eLon inh | RTF inh confirm | others
O=C(Nc1nccs1)c1ccc(-c2ccc(F)cc2)o1 | 17.1 | i | i | i | i | i
COCCn1c(N)c(N(Cc2ccccc2)C(=O)COc2ccccc2F)c(=O)[nH]c1=O | 19 | i | i | i | i | i
Cn1cc(C=O)c2cc(F)ccc21 | i | i | i | i | i | nt
O=C1C(=Cc2ccco2)CCC1=Cc1ccco1 | 29 | 20 | i | 116 | i | 60 | Keap1 TSA=0.86
COc1ccc(C2=CC3=C(Br)C(=O)C(C)(OC(=O)c4cccs4)C(=O)C3=CO2)cc1 (stereo not given) | 20 | i | i | i | i | i
O=C(O)C1Nc2c(O)cc(Cl)c([N+](=O)[O-])c2C2C=CCC12 (stereo not given) | 86 | 42 | i | 120 | i | 36 | DNA intercal 2=i;Keap1 TSA=0.92
O=C(O)CC(C(=O)O)N1C(=O)/C(=C/C=C/c2ccco2)SC1=S (stereo not given) | 66 | i | i | 106 | i | 21 | DNA intercal 2=i
Cc1ccccc1N1CCN(C2=NC(=O)/C(=C\c3cccs3)S2)CC1 | 18.9 | i | i | i | i | i
CCC(C)(O)c1cnc(CC(C)C)c(=O)n1O (stereo not given) | nt | nt | nt | nt | i | nt
CC1(C)C(/C=C/C=C/C=C/C=C2\N(CCCCS(=O)(=O)O)c3ccc4ccccc4c3C2(C)C)=[N+](CCCCS(=O)(=O)[O-])c2ccc3ccccc3c21 | 20.0 | i | i | i | i | i
COCc1nnc(NC(=O)c2ccc(S(=O)(=O)N(CC(C)C)CC(C)C)cc2)o1 | 188.8 | i | i | i | i | i
COc1cc(OC)cc(C(=O)N2CCN(S(=O)(=O)c3ccc4c(c3)OCCO4)CC2)c1 | nt | nt | nt | nt | i | nt
O=S(=O)(c1ccc2ncn(O)c2c1)N1CCOCC1 | 22 | i | i | i | i | i
CCOC(=O)[C@]12CCCC=C1N(Cc1ccc3c(c1)OCO3)C(=O)[C@H](CC(=O)NCC13CC4CC(CC(C4)C1)C3)C2 | nt | nt | nt | nt | i | nt
O=c1[nH]c2ccccc2nc1C(F)(F)C(F)F | i | i | i | i | i | nt
CC(NC(=O)c1ccc(Cl)c(S(=O)(=O)NC2CC2)c1)c1ccco1 (stereo not given) | nt | nt | nt | nt | i | nt
COc1cc(-c2nnc(SCc3cc(=O)oc4cc(O)c(O)cc34)o2)cc(OC)c1OC | 29.9 | i | i | i | i | 17.2
C=C[C@@]1(C)CC(=O)[C@]2(O)[C@@]3(C)[C@@H](O)CCC(C)(C)[C@@H]3[C@H](O)[C@H](OC(C)=O)[C@@]2(C)O1 | 19 | i | i | i | i | i
Nc1c(C(=O)N/N=C/c2cccnc2)oc2nc(-c3ccccc3)cc(-c3ccco3)c12 | nt | i | nt | i | i | nt
O=C(N/N=C/c1ccc(Br)s1)c1cccc([N+](=O)[O-])c1 | 18 | i | i | i | i | i
O=C(Nc1ccccc1)C(Cc1ccccc1)c1ccccc1 (stereo not given) | i | i | i | i | i | nt
COc1ccc(N2CSC(=S)N(c3ccc(OC)cc3)C2)cc1 | nt | nt | nt | nt | i | nt
CCCCCCC1CC(/C(C)=N\NC(N)=O)OC1=O (stereo not given) | i | i | i | i | i | nt
COc1cc(C(=O)N2CCCC(c3cc(C(=O)NCc4ccc(F)cc4)no3)C2)cc(OC)c1C (stereo not given) | nt | nt | nt | nt | i | nt
COCCCC/C(=N\OCCN)c1ccc(C(F)(F)F)cc1 | 19.9! | i | i | i | i | i
SMILES | Cardiac RTF inh | Keap1 Nrf2 FP | RTF Ca sens act | LANA DNA inh | eLon inh | RTF inh confirm | others
CCCCc1ccc(S(=O)(=O)NC(=O)C2(C)CCN2C(=O)CC2CC2)cc1 (stereo not given) | nt | nt | nt | nt | i | nt
Oc1ccc(-c2nc(-c3ccc(F)cc3)c(-c3ccncc3)[nH]2)cc1 | 20 | i | i | i | i | i
O=C1/C(=C/C=C/c2ccco2)SC(=S)N1NS(=O)(=O)c1ccccc1 | 71.1 | 27.8 | i | 110.2 | i | i | Keap1 TSA=1.33
c1ccc2c(c1)ccc1ncccc12 | 18.2 | i | i | i | i | i
CSc1ccc(Cn2c(C)c(C(=O)NCc3ccco3)sc2=O)cc1 | nt | nt | nt | nt | i | nt
CN(C)c1ccc(N=C/C=C2\N(C)c3ccccc3C2(C)C)cc1 | i | i | i | i | i | nt
O=[N+]([O-])c1cc(Cc2ccccc2)cc(C=Nc2ccc(N3CCOCC3)cc2)c1O | 21 | i | i | i | i | i
Cc1ccc(NC(=S)NCc2ccc(S(N)(=O)=O)cc2)c(C)c1 | i | i | i | i | i | nt
COCCn1c(SCC(=O)Nc2cc(C)on2)nc2c([nH]c3ccccc32)c1=O | nt | nt | nt | nt | i | nt
COc1cccc(C(=O)N2CCC[C@H]2C(=O)N2CCC[C@H]2C(=O)NCc2ccccn2)c1 | nt | nt | nt | nt | i | nt
CN1C(=O)N(CC(=O)Nc2sccc2C(N)=O)C(=O)C12CCCCC2 | 17 | i | i | i | i | i
c1ccc(Cc2nnc3n2CCCCC3)cc1 | i | i | i | i | i | nt
CN(C(=O)c1cccc(NC(=O)Cc2ccc(NC(=O)C3CCN(C(=O)C4CCCC4)CC3)cc2)c1)C1CCCC1 | i | i | i | i | i | nt
CN(C)C(=O)c1ccc(SC(=S)NCc2ccccc2)cc1 | nt | nt | nt | nt | i | nt
CS(=O)(=O)Oc1ccc2c(c1)O/C(=C\c1cccnc1)C2=O | i | i | i | i | i | nt
CC(=O)Nc1cc(C(=O)N2CCc3ccccc3C2)ccc1Sc1ccc(C)cc1 | 17.3 | i | i | i | i | i
Cc1ccc(C)c(OCCC(=O)NNC(=O)c2ccncc2)c1 | i | i | i | i | i | nt
OC(c1ccc(F)c(F)c1)c1nc(-c2ccc3ccccc3c2)cs1 (stereo not given) | nt | nt | nt | nt | i | nt
O=C1C(=Cc2ccco2)CCCC1=Cc1ccco1 | i | i | i | i | i | nt
O=C1N[C@@H](Cc2cnc[nH]2)C(=O)N2CCC[C@@H]12 | 17 | i | i | i | i | i
Cc1nnc(NC(=O)CSc2ncc(-c3ccccc3)[nH]2)s1 | i | i | i | i | i | nt
CCC(CO)Nc1ccn2nc(-c3cccc(Cl)c3)cc2n1 (stereo not given) | nt | nt | nt | nt | i | nt
